# TSG101-PTAP inh – blocks PTAP/TSG101 interaction to inhibit HIV-1 budding | Q99816 | Fluorescence polarization, FITC-PTAP peptide / Tsg101 binding | Potency, µM (doses to about 115 µM), for the others: at the top dose activity change, negative = inhibition, actives largely listed as inhibitors | 340,000 tested, under 10 active | AID 493005; active = well fitted inhibition curve with a large enough effect in the main read-out, with a control signal flat, not every such curve was filed as active; inconclusive = small, poorly fitted or top-dose-only effect, or effect the other way, or a change in a side signal; inactive = no such curve, though single readings can be large or run the other way; note: % of control where 0% means no effect
# Target sequence (Q99816 whole entry, looked up): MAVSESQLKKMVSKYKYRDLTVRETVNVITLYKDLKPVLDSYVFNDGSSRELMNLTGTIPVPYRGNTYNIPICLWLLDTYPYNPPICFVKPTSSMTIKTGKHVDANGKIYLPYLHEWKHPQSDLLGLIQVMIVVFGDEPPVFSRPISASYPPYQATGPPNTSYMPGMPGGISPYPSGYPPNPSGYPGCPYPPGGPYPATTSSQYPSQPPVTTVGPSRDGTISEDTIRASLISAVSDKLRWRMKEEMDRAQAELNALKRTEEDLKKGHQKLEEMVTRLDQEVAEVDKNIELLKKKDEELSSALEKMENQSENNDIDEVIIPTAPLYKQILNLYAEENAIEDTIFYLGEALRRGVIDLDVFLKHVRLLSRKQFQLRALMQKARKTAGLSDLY
#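 FP read-out: FITC-PTAP peptide, 50 nM final, binding Tsg101 binding domain, 10 uM final; 20 min, r.t.; 10 mM HEPES pH 7.5, 0.15 M NaCl, 0.01% Tween 20, 3 mM EDTA, 0.1 mM TCEP.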
# Rango release inh – inhibition of RanGTP-driven Rango-importin beta dissociation; Biochemical FRET Rango-importin beta, RanGTP-induced dissociation; Potency, µM (doses to about 46.1 µM), for inactives: at the top dose activity change, negative = inhibition; 340,000 tested, 0.071% active; AID 540253; calls by dose curve; note: % of control where 0% means no effect; nearly all actives have a fitted effect of over 45% in size
#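 Rango/importin beta premix (0.1/0.25 uM final), PBS + 1 mM DTT + 0.02% Tween-20 + 0.1% BSA; cpd 5 min RT; FRET pre-read; + RanGTP-RCC1 (0.6 uM Ran, 2 mM GTP, 0.2 uM RCC1); 45 min RT; FRET post-read, ex 430, em 486/530 nm.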
# ClpP mod – qHTS Assay for Activators of ClpP; purified B. subtilis ClpP, FRET peptide cleavage, 20 min; Potency, µM (doses to about 57.5 µM), for inactives: at the highest dose activity change, negative = active; 340,000 tested, 1.9% active; active = well fitted falling curve with a large enough effect; inconclusive = small, poorly fitted or top-dose-only effect; inactive = no such curve, though single readings can be large or run the other way; note: the source files actives as falling curves though it sought activators and does not explain the sign; nearly all actives have a fitted effect of over 65% in size
# Target sequence (P80244 whole entry, looked up): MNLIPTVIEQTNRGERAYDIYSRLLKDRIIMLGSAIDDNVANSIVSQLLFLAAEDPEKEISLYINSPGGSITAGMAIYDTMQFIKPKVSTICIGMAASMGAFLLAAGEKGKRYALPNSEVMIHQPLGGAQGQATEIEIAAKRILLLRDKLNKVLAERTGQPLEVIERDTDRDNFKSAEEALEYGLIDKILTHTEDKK
#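 Purified B. subtilis ClpP, 10 microg/mL final in Tris/HCl pH8 with KCl, BSA, glycerol and Tween-20, cleaved an Abz/nitrotyrosine-quenched decapeptide. Fluorescence (ex 320, em 430) was read at 0 and 20 min at room temperature. Delta was normalized to 5.8 microM ADEP and DMSO/no-enzyme controls.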
# TDP1 block – TDP1 (human) enzyme inhibition | recombinant TDP1, AlphaScreen DNA substrate cleavage | Potency, µM (highest dose often 130 µM), inactives show at the highest dose activity change, negative = inhibition, usual class: inhibitors | 350,000 tested, 0.28% active; note: % is set by controls: 0 for no effect and ±100 for the full control effect; nearly all actives have a fitted effect of over 40% in size
#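 Steps: enzyme plus compound, 15 min RT; add biotin/phosphotyrosine-FITC oligonucleotide (15 nM final), react 5 min; add donor/acceptor beads (10 ug/ml final), 10 min; read AlphaScreen. Tdp1 at 1 nM final.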
# Rango complex inh – Rango-importin beta binding inhibition | Q14974 | Rango CFP/YFP FRET sensor + importin beta, 45 min | Potency, µM (doses to about 92.2 µM), without a hit: at the top dose inhibition of complex formation | 340,000 tested, 0.031% active | AID 540263; calls by dose curve;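 note: 0% = DMSO wells and 100% = buffer wells lacking importin beta; nearly all actives have a fitted effect of over 15% in size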
#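 Inhibition scored from the CFP 486 nm/YFP 530 nm FRET ratio 45 min after adding 0.125 microM importin beta to 50 nM Rango biosensor preincubated 5 min with compound (room temperature, PBS with DTT, Tween-20, BSA). No-importin wells as positive control.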
# 12-LOX inh – ALOX12 (human) lipoxygenase inhibition; P18054; purified 12hLO, xylenol orange hydroperoxide absorbance; Potency, µM (titrated, usually from 108 µM), for the others: at the top dose activity change, negative = inhibition, most hits filed as inhibitors; 580,000 tested, 1.1% active; AID 1671190; note: % is set by controls: 0 for no effect and ±100 for the full control effect
#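 Purified human 12hLO (150 nM final) in 25 mM Hepes, 0.01% Triton X-100, pH 7.0 was preincubated 15 min at room temperature with compound. Then 40 uM arachidonic acid was added, 30 min. Hydroperoxide was read by Fe-XO absorbance ratio 573/405 nm.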
# An asterisk follows results filed as active; ? = inconclusive; . = not tested or not shown; ! = not confirmed by another sample; [ ] = dose if it differs, or a comment. Rows were chosen to be rich in hits. Some 2.4% of all compounds tested hit in one or more screens of this group. Unless noted, calls come from the whole dose curve; as a rule, active = well fitted curve in the direction sought with a large enough effect; inconclusive = small, poorly fitted or top-dose-only effect, or another doubt; inactive = no such curve, though single readings can be large; an effect the other way counts as inactive or inconclusive. Potency is the fitted concentration of half-maximal effect.
SMILES,TSG101-PTAP inh,Rango release inh,ClpP mod,TDP1 block,Rango complex inh,12-LOX inh
CCOc1ccc2[nH]c(=O)c(CN(Cc3ccc(C)cc3)C(=O)N3CCCC3)cc2c1,-3%,3%,32µM*,4%,2%,-12%
COc1ccc(Cn2c(-c3ccc(OC)cc3)n[nH]c2=S)cc1,3%,-6%,.,.,1%,16µM*
Cc1oc(-c2nc(C#N)c(N3CCCCCC3)o2)cc1S(=O)(=O)N1CCCC1,.,.,.,.,.,22%
COc1ccc(-c2csc(NC(=O)CS(=O)(=O)c3ccccc3)n2)cc1OC,.,.,0%,.,.,-2%
CCCCNC(=O)c1c(O)c2cccc3c2n(c1=O)CCC3,-3%,0%,11µM*,3%,8%,29%
Cc1cc(NC(=O)CSc2nc(N)c(NC(=O)c3ccccc3)c(=O)[nH]2)no1,-8%,-4%,.,8%,-4%,-10%
COc1ccc2c(COC(=O)c3ccc(C)c(S(=O)(=O)N4CCOCC4)c3)cc(=O)oc2c1,-3%,-8%,25µM*,.,?,-19%
Cc1cc2n(n1)C(c1ccccc1)Nc1ccccc1-2 (stereo unspecified),-1%,-4%,25µM*,-10%,0%,-22%
CC1(C)CC(NC(=S)Nc2cccc(F)c2)CC(C)(C)N1,.,.,.,.,.,-10%
CC(C)c1ccc(NC(=O)c2cn(C3CCCCC3)c(=O)c3c2c2ccccc2n3C)cc1,.,.,25µM*,0%,.,-15%
CC(=O)N1CCOc2ccc(S(=O)(=O)NCCc3ccc(S(N)(=O)=O)cc3)cc21,-3%,3%,-3%,-5%,0%,7%
CN1CCN(C(c2ccc(Cl)cc2)c2cc(Cl)c3cccnc3c2O)CC1 (stereo unspecified),-7%,2%,.,-5%,2%,10µM*
Oc1ccc(Cl)cc1-c1cc(C(F)(F)C(F)F)nc(-c2ccccc2)n1,-1%,16%,0%,5%,-4%,3%
Cc1ccc(C)c(NC(=O)C(Sc2nnnn2C2CCCC2)c2ccccc2)c1 (stereo unspecified),.,.,.,.,.,23%
COc1ccc2[nH]c(=O)c(CN(C)C(=O)c3ccncc3)cc2c1,-1%,0%,?,-6%,6%,3%
Cc1cccc(NC(=O)c2cc(-c3ccco3)nc3ccccc23)n1,-9%,-27%,22µM*,-4%,?,28µM*
COc1ccccc1CN1CCCn2nc(C)c(-c3cccnc3N3CCOCC3)c21,.,.,.,.,.,13%[176 µM]
CN(C)c1ccc(/C=N/NC(=S)NCc2ccco2)cc1,-2%,-5%,25µM*,11%,0%,3%
Cc1cccc(C2N=C(N)Nc3nc4ccccc4n32)c1 (stereo unspecified),-3%,8%,25µM*!,-3%,3%,-1%
O=C(O)C1Nc2c(Cl)cc(Cl)cc2C2C=CCC12 (stereo unspecified),-20%,-11%,.,.,?,.
CCCN(CC1CCCO1)C(=O)c1csc2nc(-c3cccc(C(F)(F)F)c3)cn12 (stereo unspecified),.,.,.,.,.,38%
CC1(C)CC(=O)C(C(=O)c2ccccc2)C(=O)C1Cl (stereo unspecified),-4%,-16%,1%,.,1%,0%
Fc1ccc(-c2[nH]ncc2CNCc2cccc(Cn3cccn3)c2)cc1,.,.,.,.,.,18µM*
Cc1ccc(-c2cc(C(=O)NC3CC3)c3ccccc3n2)o1,.,.,.,.,.,13µM*
CCCCSc1oc(-c2ccco2)nc1S(=O)(=O)c1ccc(F)cc1,.,.,.,.,.,7.9µM*
SMILES,TSG101-PTAP inh,Rango release inh,ClpP mod,TDP1 block,Rango complex inh,12-LOX inh
CCCNC(=O)c1c(N)n(-c2cccc(OC)c2)c2nc3ccccc3nc12,-7%,?,20µM*,-10%,?,2%
O=C1c2ccccc2NC(c2c(Cl)cccc2Cl)N1Cc1ccccc1 (stereo unspecified),-8%,0%,32µM*,4%,-1%,171%
Cc1ccc(S(=O)(=O)c2cn(C)c3cc(N4CCCC4)c(F)cc3c2=O)c(C)c1,.,.,28µM*,-2%,.,-13%
COc1cc(CC(=O)OCc2c(Cl)cccc2Cl)cc(OC)c1OC,.,.,.,.,.,35%
O=C(OCC(=O)c1c[nH]c2ccccc12)c1cc2ccccc2cc1O,1%,-7%,20µM*,6%,?,?
Cc1ccc(/C=C2/NC(=O)N(Cc3ccc(Br)cc3)C2=O)o1,3%,-14%,0%,8%,?,45µM*
COc1ccc(-n2c(=S)[nH]c3ccccc3c2=S)cc1,-7%,-21%,-3%,.,2%,-2%
COc1ccc(C(=O)NC(=S)Nc2ccc(N3CCN(C(C)=O)CC3)cc2)cc1[N+](=O)[O-],-1%,7%,-3%,3%,-2%,75%
CC(C)C[C@H]1COc2cc(NCCCN3CCOCC3)ccc2S(=O)(=O)N1,.,.,.,.,.,-65%
O=C(O)CO[C@@H]1COCC[C@H]1NC(=O)c1cccc2c1OCCO2,.,.,.,.,.,28%
c1ccc2c(c1)ccc1[nH]c3c(c12)CCCC3,-3%,-11%,18µM*,.,-8%,?
Cc1ccc(NC(=O)N[C@H]2C[C@@H](c3nc(-c4ccc5c(c4)OCO5)no3)N(C)C2)cc1,.,.,.,.,.,-6%[176 µM]
O=C(Nc1nccs1)[C@@H]1C[C@@H](c2ccc(F)cc2)N(CCOc2ccccc2)C1,.,.,.,.,.,58%[176 µM]
CCc1cc(C(=O)N2CCN(C(=O)c3ccco3)CC2)sc1C,-4%,12%,28µM*,.,0%,13%
CNCc1cccn1C,.,.,.,.,.,0.52µM*
CCCNC(=O)c1cnc2sc(N3CCCCC3)nn2c1=O,.,.,4%,-5%,.,-28%
C=CCc1ccccc1OCC(O)CN1CCOCC1 (stereo unspecified),1%,15%,.,.,-4%,40µM*
Cn1nc(C(=O)N2CCC3(CCCN(C4CCOCC4)C3=O)C2)ccc1=O (stereo unspecified),.,.,.,.,.,-5%
COc1ccc(-c2cc(C(F)(F)F)nc(SCC(=O)NCc3cccs3)n2)cc1OC,0%,4%,25µM*,1%,?,-10%
COc1ccc(-c2noc([C@@H]3C[C@@H](O)CN3Cc3ccccn3)n2)cc1,.,.,.,.,.,65%[176 µM]
